ChEMBL document CHEMBL2218924, “A broad activity screen in support of a chemogenomic map for kinase signalling research and drug discovery” (Biochem J, 2013)

What was measured:
[1] = target: T1, Tyrosine-protein kinase ITK/TSK (Homo sapiens) (UniProt Q08881); details: at 10 µM
T1 sequence (whole entry): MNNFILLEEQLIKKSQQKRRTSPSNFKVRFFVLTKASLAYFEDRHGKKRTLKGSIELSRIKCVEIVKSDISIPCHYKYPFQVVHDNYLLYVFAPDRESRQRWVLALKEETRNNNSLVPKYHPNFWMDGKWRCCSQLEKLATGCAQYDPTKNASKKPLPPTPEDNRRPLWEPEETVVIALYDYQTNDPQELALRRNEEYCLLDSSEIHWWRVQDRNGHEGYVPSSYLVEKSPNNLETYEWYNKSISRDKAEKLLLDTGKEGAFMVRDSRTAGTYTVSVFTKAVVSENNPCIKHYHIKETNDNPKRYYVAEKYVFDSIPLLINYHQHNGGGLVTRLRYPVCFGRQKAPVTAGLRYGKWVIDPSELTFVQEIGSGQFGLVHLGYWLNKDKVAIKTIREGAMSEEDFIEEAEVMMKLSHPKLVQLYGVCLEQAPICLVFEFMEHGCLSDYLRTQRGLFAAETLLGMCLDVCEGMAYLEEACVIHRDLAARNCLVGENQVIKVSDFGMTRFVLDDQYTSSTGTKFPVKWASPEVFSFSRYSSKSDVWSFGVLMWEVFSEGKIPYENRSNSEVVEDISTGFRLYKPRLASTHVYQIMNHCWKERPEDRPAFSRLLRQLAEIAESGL

[2] = target: Tyrosine-protein kinase JAK2 (Homo sapiens) (UniProt O60674); details: at 1 µM
[3] = target: Tyrosine-protein kinase JAK2 (Homo sapiens) (UniProt O60674); details: at 10 µM
[4] = target: T2, Tyrosine-protein kinase JAK3 (Homo sapiens) (UniProt P52333); details: at 1 µM
T2 sequence (whole entry): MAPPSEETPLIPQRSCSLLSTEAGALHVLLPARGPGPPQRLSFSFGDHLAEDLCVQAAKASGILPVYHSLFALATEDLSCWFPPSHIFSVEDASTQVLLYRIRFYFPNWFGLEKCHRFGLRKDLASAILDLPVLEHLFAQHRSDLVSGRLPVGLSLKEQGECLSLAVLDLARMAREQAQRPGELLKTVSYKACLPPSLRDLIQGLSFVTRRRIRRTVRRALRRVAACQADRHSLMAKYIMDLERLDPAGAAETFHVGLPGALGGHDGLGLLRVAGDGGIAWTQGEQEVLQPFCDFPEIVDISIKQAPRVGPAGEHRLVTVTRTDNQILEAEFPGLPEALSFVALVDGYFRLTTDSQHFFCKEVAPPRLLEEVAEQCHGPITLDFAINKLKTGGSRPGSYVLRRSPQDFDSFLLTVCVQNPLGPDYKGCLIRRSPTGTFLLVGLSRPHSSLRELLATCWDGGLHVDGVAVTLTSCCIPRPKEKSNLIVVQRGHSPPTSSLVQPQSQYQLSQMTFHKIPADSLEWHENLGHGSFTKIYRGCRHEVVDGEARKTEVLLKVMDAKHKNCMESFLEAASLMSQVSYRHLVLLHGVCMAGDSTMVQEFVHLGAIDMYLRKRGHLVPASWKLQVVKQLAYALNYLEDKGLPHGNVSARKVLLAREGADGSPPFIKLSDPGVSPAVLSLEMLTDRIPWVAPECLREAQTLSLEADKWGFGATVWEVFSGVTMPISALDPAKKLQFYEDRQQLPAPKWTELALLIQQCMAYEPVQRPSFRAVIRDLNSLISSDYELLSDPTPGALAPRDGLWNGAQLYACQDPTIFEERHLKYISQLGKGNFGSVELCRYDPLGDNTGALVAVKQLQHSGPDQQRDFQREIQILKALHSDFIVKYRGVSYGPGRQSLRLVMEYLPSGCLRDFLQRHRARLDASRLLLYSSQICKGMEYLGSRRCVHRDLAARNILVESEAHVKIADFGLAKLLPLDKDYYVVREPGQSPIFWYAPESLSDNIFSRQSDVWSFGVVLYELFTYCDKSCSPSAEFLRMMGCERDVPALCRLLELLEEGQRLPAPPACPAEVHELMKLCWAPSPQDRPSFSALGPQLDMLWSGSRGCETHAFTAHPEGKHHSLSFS

[5] = target: T2, Tyrosine-protein kinase JAK3 (Homo sapiens); details: at 10 µM
[6] = target: Mitogen-activated protein kinase 8 (Homo sapiens) (UniProt P45983); details: at 1 µM
[7] = target: Mitogen-activated protein kinase 8 (Homo sapiens) (UniProt P45983); details: at 10 µM
[8] = target: Mitogen-activated protein kinase 10 (Homo sapiens) (UniProt P53779); details: at 1 µM
[9] = target: Mitogen-activated protein kinase 10 (Homo sapiens) (UniProt P53779); details: at 10 µM
[10] = target: Vascular endothelial growth factor receptor 2 (Homo sapiens) (UniProt P35968); details: at 1 µM
[11] = target: Vascular endothelial growth factor receptor 2 (Homo sapiens) (UniProt P35968); details: at 10 µM
[12] = target: LIM domain kinase 1 (Homo sapiens) (UniProt P53667); details: at 1 µM
[13] = target: LIM domain kinase 1 (Homo sapiens) (UniProt P53667); details: at 10 µM
[14] = target: Serine/threonine-protein kinase 10 (Homo sapiens) (UniProt O94804); details: at 1 µM
[15] = target: Serine/threonine-protein kinase 10 (Homo sapiens) (UniProt O94804); details: at 10 µM
[16] = target: Tyrosine-protein kinase Lck (Homo sapiens) (UniProt P06239); details: at 1 µM
[17] = target: Mitogen-activated protein kinase 9 (Homo sapiens) (UniProt P45984); details: at 10 µM
[18] = target: T3, Serine/threonine-protein kinase STK11 (Homo sapiens) (UniProt Q15831); details: at 1 µM
T3 sequence (whole entry): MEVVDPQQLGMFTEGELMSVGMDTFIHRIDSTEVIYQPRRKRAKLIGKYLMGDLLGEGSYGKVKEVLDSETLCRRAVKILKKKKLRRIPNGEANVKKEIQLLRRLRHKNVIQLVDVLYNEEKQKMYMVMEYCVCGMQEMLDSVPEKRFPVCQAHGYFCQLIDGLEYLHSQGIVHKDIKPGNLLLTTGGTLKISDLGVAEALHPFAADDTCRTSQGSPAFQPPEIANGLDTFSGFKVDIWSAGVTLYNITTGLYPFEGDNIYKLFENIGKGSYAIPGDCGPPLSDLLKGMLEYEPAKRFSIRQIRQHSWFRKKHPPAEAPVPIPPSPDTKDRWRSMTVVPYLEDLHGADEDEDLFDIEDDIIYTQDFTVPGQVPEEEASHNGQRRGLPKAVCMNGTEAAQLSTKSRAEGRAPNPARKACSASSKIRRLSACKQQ

[19] = target: T3, Serine/threonine-protein kinase STK11 (Homo sapiens); details: at 10 µM
[20] = target: Mitogen-activated protein kinase 9 (Homo sapiens) (UniProt P45984); details: at 1 µM

Sequence of Mitogen-activated protein kinase 9 (Homo sapiens) (P45984 whole entry, looked up): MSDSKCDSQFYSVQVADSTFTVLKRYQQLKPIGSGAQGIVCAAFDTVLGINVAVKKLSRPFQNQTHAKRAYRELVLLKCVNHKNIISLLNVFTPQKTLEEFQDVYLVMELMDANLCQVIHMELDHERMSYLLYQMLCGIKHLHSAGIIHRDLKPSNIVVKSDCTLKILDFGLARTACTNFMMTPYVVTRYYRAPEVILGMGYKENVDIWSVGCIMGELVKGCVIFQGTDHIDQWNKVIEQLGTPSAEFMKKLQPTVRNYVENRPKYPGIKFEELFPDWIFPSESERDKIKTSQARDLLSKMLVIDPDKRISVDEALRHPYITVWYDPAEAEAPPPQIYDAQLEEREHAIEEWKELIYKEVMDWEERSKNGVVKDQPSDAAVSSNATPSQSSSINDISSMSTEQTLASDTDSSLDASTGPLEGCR
Sequence of Mitogen-activated protein kinase 10 (Homo sapiens) (P53779 whole entry): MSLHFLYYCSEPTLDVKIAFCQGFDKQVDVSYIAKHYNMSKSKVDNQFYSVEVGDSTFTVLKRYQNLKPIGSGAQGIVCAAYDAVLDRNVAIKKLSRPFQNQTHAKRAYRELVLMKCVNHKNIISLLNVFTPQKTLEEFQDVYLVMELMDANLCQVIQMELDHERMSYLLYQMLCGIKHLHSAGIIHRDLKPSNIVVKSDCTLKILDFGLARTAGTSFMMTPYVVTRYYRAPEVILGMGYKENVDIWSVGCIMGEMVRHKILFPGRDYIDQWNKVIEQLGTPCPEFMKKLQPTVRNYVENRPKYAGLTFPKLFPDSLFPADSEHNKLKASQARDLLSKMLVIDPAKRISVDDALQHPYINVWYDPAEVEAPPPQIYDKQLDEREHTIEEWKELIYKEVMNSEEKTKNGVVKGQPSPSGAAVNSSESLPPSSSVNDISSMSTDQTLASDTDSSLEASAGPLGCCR
Sequence of Tyrosine-protein kinase JAK2 (Homo sapiens) (O60674 whole entry): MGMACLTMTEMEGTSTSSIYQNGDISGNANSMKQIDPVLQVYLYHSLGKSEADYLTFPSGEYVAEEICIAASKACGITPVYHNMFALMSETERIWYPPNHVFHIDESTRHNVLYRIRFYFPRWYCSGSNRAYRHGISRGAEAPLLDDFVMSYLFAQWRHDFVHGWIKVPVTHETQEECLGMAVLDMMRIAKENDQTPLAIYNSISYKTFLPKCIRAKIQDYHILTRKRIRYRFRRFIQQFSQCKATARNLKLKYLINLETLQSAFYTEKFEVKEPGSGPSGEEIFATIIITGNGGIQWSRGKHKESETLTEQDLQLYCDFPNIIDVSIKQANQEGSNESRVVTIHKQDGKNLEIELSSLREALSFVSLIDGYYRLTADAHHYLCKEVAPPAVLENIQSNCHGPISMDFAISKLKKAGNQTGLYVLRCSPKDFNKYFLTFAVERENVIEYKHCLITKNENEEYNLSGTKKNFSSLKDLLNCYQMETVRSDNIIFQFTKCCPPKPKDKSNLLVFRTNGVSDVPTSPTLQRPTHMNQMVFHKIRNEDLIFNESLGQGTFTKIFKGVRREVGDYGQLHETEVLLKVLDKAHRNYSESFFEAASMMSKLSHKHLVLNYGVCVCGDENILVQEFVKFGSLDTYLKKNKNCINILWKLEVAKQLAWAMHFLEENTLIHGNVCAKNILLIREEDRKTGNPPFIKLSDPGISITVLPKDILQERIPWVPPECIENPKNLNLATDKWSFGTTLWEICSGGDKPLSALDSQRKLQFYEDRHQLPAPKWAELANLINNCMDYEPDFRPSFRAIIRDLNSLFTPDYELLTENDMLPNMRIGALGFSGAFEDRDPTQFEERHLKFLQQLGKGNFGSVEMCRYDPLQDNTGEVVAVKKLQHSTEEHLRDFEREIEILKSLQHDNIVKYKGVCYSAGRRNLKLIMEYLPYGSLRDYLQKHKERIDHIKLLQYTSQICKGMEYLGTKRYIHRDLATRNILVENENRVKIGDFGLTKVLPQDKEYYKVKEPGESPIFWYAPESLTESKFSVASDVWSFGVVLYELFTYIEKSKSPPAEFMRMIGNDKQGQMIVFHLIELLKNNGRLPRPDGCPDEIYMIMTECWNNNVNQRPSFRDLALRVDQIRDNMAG
Sequence of Tyrosine-protein kinase Lck (Homo sapiens) (P06239 2-509 limits assumed): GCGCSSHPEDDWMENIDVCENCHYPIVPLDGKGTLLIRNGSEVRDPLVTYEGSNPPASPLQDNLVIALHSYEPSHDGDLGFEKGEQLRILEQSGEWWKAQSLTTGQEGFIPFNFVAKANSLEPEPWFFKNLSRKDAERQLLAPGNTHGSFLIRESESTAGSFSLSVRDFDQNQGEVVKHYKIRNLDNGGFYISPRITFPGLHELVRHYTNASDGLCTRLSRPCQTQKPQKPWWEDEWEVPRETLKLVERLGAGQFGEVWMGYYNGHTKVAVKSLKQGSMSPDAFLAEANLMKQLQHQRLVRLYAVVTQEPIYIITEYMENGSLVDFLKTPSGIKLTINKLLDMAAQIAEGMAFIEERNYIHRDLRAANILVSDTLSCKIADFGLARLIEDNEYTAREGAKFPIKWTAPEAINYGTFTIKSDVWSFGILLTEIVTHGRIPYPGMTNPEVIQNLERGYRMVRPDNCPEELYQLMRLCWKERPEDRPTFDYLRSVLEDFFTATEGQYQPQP
Sequence of Mitogen-activated protein kinase 8 (Homo sapiens) (P45983 whole entry): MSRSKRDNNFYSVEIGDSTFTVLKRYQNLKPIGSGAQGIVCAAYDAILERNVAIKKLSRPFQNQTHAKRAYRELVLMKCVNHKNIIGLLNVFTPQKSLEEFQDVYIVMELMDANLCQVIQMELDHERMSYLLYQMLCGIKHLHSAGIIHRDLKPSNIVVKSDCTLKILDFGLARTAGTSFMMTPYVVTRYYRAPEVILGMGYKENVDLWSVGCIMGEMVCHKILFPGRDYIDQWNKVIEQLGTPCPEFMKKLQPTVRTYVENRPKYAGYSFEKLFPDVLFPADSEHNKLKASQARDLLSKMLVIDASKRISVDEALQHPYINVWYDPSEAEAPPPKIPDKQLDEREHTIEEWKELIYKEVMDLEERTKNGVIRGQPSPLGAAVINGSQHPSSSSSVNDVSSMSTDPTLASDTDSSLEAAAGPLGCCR
Sequence of LIM domain kinase 1 (Homo sapiens) (P53667 whole entry, looked up, the tested form may be a part): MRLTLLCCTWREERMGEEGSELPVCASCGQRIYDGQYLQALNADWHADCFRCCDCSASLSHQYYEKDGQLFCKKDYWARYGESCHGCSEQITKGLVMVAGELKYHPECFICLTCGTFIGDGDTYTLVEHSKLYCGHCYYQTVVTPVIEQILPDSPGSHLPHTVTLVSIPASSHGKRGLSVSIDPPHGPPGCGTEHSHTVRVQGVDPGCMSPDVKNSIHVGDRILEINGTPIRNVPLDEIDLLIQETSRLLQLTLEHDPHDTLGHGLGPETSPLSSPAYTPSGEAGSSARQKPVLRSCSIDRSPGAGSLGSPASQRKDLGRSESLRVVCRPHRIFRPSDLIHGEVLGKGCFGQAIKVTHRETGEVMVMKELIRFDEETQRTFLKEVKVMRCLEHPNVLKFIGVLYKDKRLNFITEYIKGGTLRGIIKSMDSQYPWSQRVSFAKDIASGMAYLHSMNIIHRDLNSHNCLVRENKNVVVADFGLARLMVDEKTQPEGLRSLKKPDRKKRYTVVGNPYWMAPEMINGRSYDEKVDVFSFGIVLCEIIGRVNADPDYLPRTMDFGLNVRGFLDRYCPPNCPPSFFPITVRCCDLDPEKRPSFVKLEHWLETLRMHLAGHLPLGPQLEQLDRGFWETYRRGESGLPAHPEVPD
Sequence of Vascular endothelial growth factor receptor 2 (Homo sapiens) (P35968 whole entry, the tested form may be a part): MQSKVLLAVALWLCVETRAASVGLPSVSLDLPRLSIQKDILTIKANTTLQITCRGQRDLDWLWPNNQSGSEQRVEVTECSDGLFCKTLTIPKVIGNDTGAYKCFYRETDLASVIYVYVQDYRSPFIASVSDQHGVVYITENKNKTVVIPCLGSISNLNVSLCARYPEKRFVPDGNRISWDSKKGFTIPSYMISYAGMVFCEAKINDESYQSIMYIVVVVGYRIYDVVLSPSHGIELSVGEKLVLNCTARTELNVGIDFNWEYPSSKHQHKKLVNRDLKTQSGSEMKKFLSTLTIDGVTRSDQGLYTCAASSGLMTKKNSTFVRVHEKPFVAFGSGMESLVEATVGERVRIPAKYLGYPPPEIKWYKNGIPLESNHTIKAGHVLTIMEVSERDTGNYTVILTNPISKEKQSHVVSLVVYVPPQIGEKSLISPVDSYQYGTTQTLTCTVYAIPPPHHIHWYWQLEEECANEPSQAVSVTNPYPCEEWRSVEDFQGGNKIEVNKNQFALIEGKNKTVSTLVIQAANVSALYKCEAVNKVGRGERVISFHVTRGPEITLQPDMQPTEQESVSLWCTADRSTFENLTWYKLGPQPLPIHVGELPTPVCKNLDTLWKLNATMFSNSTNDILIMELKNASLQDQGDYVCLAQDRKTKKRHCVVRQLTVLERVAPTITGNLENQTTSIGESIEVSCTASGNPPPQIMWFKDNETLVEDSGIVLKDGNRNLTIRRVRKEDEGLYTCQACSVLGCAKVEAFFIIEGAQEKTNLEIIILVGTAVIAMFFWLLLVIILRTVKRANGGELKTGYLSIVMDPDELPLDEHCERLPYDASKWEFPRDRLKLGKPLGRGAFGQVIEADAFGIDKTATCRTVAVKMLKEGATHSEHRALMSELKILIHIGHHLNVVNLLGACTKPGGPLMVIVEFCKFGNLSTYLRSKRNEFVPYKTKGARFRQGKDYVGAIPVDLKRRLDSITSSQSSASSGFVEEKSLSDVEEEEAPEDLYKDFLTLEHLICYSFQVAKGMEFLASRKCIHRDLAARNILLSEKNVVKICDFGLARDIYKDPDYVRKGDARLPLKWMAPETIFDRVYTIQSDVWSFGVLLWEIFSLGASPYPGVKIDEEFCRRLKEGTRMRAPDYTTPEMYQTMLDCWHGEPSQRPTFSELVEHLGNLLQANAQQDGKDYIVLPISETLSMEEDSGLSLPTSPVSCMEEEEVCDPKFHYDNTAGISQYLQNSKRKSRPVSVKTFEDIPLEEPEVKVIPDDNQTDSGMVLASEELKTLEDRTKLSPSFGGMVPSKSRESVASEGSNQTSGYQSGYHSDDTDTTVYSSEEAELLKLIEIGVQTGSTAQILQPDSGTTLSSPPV

Structure (SMILES) | residual activity [1] [%] | residual activity [2] [%] | residual activity [3] [%] | residual activity [4] [%] | residual activity [5] [%] | residual activity [6] [%] | residual activity [7] [%] | residual activity [8] [%] | residual activity [9] [%] | residual activity [10] [%] | residual activity [11] [%] | residual activity [12] [%] | residual activity [13] [%] | residual activity [14] [%] | residual activity [15] [%] | residual activity [16] [%] | residual activity [17] [%] | residual activity [18] [%] | residual activity [19] [%] | residual activity [20] [%]
CCN(CC)CCNC(=O)c1c(C)[nH]c(/C=C2\C(=O)Nc3ccc(Cl)cc32)c1C | 2 | 72 | 20 | 62 | 16 | 97 | 82 | 80 | 75 | 2 | 1 | 99 | 44 | 15 | 5 | 12 |  |  |  | 
O=c1cc(N2CCNCC2)oc2c(-c3ccccc3)cccc12 | 93 |  | 101 | 94 | 78 |  | 84 | 73 | 89 | 100 | 89 | 92 | 86 | 95 | 89 |  | 97 | 97 | 92 | 
CC(C)(C)n1nc(Cc2cccc3ccccc23)c2c(N)ncnc21 | 106 | 101 | 121 | 99 | 100 | 108 | 78 | 28 | -1 | 69 | 14 | 101 | 69 | 80 | 41 | 36 | 78 | 91 | 61 | 108
CCCCc1c(-c2ccc(O)cc2)[nH]c2nccnc12 | 38 | 62 | 63 | 80 | 26 |  |  | 56 | 23 | 77 | 42 | 64 | 53 | 80 | 90 | 48 | 98 |  | 73 | 97
O=C1NC(=O)c2c1c1c3ccccc3[nH]c1n1cncc21 | 44 | 97 | 93 | 83 | 58 | 89 | 75 | 25 | 11 | 10 | 8 | 71 | 48 | 70 | 58 | 61 | 49 | 84 | 62 | 67
COc1ccc(COc2ccc(Cc3cnc(N)nc3N)cc2OC)cc1 | 99 |  |  |  |  |  |  |  |  |  |  |  |  |  |  | 110 |  |  |  | 
COc1ccc(Cl)cc1NC(=O)Nc1cc(C)nc2ccccc12 |  | 124 | 155 |  | 145 |  |  | 85 | 78 |  |  |  |  | 96 | 96 |  |  |  | 95 | 
NCCNc1ncc(C(N)=O)c(Nc2cccc(C(F)(F)F)c2)n1 |  |  |  | 116 | 106 |  |  | 79 | 46 | 101 | 78 | 102 | 50 |  |  | 80 | 76 | 74 | 20 | 103
CC(C)[C@H](CO)Nc1nc(Nc2cc(N)cc(Cl)c2)c2ncn(C(C)C)c2n1 |  |  |  |  | 87 |  |  | 82 | 67 |  |  |  | 85 | 57 | 17 |  |  |  | 72 | 
Cc1cc(C)c(/C=C2\C(=O)Nc3ccccc32)[nH]1 |  |  |  |  |  |  |  |  |  | 4 | 2 |  |  |  | 45 |  | 101 |  |  | 102
N#C/C(=C1/Nc2ccccc2S1)c1ccnc(NCCc2cccnc2)n1 |  |  |  | 95 | 48 | 67 | 55 |  |  |  |  |  |  | 78 | 39 |  |  | 96 | 81 | 
Nc1nccc(-c2c(-c3ccc(F)cc3)ncn2C2CCNCC2)n1 |  |  |  | 120 | 118 |  |  | 69 | 22 |  |  | 64 | 25 |  |  |  |  |  |  | 
O=C1Nc2ccc(Cl)cc2/C1=C/c1cc(Cl)c(O)c(Cl)c1 |  | 98 | 69 | 75 | 28 | 95 | 69 | 64 | 32 | 13 | 1 | 88 | 42 | 67 | 47 | 95 |  | 91 | 86 | 
O=C(NC(NC(=S)Nc1ccc(F)c([N+](=O)[O-])c1)C(Cl)(Cl)Cl)C(c1ccccc1)c1ccccc1 (stereo not drawn) |  |  |  |  | 78 |  | 102 | 92 | 79 | 104 | 102 | 90 | 75 |  |  | 95 |  | 98 | 103 | 
Oc1cccc(-c2nc(N3CCOCC3)c3oc4ncccc4c3n2)c1 |  |  |  |  |  |  | 77 | 91 |  |  |  |  |  | 96 | 87 |  |  |  |  | 
O=c1c(-c2ccc(F)cc2)c(-c2ccncc2)[nH]n1-c1ccc(Cl)cc1 |  |  |  |  |  |  |  | -2 | -2 | 102 | 54 |  |  |  | 99 |  | -10 |  |  | 7
CCN1/C(=C/C(C)=O)Sc2ccc(OC)cc21 |  |  |  |  |  |  |  | 65 | 64 |  |  |  |  |  |  |  |  |  |  | 
O=C(O)/C=C/c1cc(Br)c(Br)c(Br)c1Br |  | 87 | 58 | 102 | 34 | 108 | 72 | 99 | 46 | 99 | 81 | 105 | 71 | 94 | 58 | 77 | 72 | 93 | 38 | 100
